Our source for the AC50 and outcome values is PubChem BioAssay (EPA / NIEHS).

Some compounds were tested as several samples or in several runs, with calls that do not always agree. Active and inactive are the calls of the source. Rule for the calls: active = hit-call score of the fitted dose curve at least 0.9, where 1 is the maximum; inactive = score below 0.9.

A short description of this test: ATG_NRF2_ARE_CIS: Attagene CIS-FACTORIAL HepG2 Assay for human Nuclear Factor Erythroid 2 Related Factor 2 (NFR2) response to Antioxidant Response Elements (ARE) (AID 2282992). The note with it: HepG2 Attagene ARE/NRF2 reporter, transcription factor activity; actives raise or lower the signal. As for the experimental part:
ATG_CIS is a cell-based, multiplexed-readout assay that uses HepG2, a human liver cell line, with measurements taken at 24 hours after chemical dosing in a 24-well plate.ATG_NRF2_ARE_CIS is one of 52 assay component(s) measured or calculated from the ATG_CIS assay. It is designed to make measurements of mRNA induction, a form of inducible reporter, as detected with fluorescence intensity signals by Reverse transcription polymerase chain reaction (RT-PCR) and Capillary electrophoresis technology.Data from the assay component ATG_NRF2_ARE_CIS was analyzed into 1 assay endpoint. This assay endpoint, ATG_NRF2_ARE_CIS, was analyzed with bidirectional fitting relative to DMSO as the negative control and baseline of activity. Using a type of inducible reporter, measures of mRNA for gain or loss-of-signal activity can be used to understand the reporter gene at the transcription factor-level as they relate to the gene NFE2L2. Furthermore, this assay endpoint can be referred to as a primary readout, because this assay has produced multiple assay endpoints where this one serves a reporter gene function. To generalize the intended target to other relatable targets, this assay endpoint is annotated to the dna binding intended target family, where the subfamily is basic leucine zipper.
Human liver HepG2 cells are transiently transfected with multiple reporter transcription units (MRTUs) in 6-well plates using FuGene 6 reagent (Roche; 3 ml FuGene/1 mg DNA). The MRTU constructs are regulated by a cis-regulating element (promoter). […] A major difference between the CIS and TRANS system is that in CIS activities of endogenous TFs are measured, whereas the TRANS assay evaluates changes in activities of exogenous, chimeric NR-Gal4 proteins. […] At the end of 24 hour incubation, total RNA was isolated using TriZol reagent (Invitrogen). The isolated RNA is then reverse-transcribed using oligo(dT) primer and Mo-MLV reverse transcriptase (Invitrogen) with DNAse I (Ambion) treatment for 30 min. The one-tenth of the produced cDNA was amplified by PCR using Taq DNA polymerase (Invitrogen) and two reporter sequence-specific primers. The PCR products were fluorescently labeled by primer extension with 6-arboxyfluorescein (6-FAM) 5'-labeled reporter sequence-specific primer (2 min at 95 C, 20 s at 68 C and 10 min at 72 C) and these products were digested with 5U of HpaI (New England Biolabs) for 2h at 37 C. The fragments were purified using Qiaquick PCR columns (Qiagen), analyzed on an ABI 3130xL genetic analyzer (Applied Biosystems) with peak positions identified by using a set of X-rhodamine (ROX)-labeled MapMarker1000 molecular weight standards (BioVentures). The raw capillary electrophoresis data was processed using Attagraph software (Attagene).
For `CC1=CC[C@@H](C(C)(C)O)CC1`, the AC50 was 40.6 µM (active).
The same measure, in the same setting: to `COC(=O)c1cccc(C(=O)OC)c1` belongs 24.7 µM (active).
Turning to `CC(=O)Nc1cc(S(=O)(=O)O)cc2cc(S(=O)(=O)O)c(N=Nc3ccccc3)c(O)c12`, the outcome was inactive.
Still for that read-out and setting: then `[Cl][Dy]([Cl])[Cl]`, with “inactive”.
Turning to `C=C1CC/C=C(\C)CC[C@@H]2[C@@H]1CC2(C)C`, the AC50 was 100 µM (active).
Regarding `C=C1CC[C@H]2O[C@]2(C)CC[C@@H]2[C@@H]1CC2(C)C`, the compound was called inactive.
`CCCC1CCOC(C)S1` (stereo not given): the result was inactive.
On to `CCCCCCCCCCCCS`, for which the concentration at half-maximal activity (AC50) was 26.4 µM (active).
In the case of `C#C[C@]1(O)CC[C@H]2[C@@H]3CCc4cc(O)ccc4[C@H]3CC[C@@]21C`, the AC50 is 187 µM (active) and the compound was classed as inactive.
Turning to `CC(=O)OC/C=C(C)/C=C/C=C(C)/C=C/C1=C(C)CCCC1(C)C`, the AC50 is 3.64 µM (active).
As for `CC/C(=C(\c1ccccc1)c1ccc(OCCN(C)C)cc1)c1ccccc1`, the result was inactive and the AC50 is 3.05 µM (active) [middle of 4 runs].
In the case of `CCC(=O)OC(C)(C)C1CC=C(C)CC1` (stereo not given), the AC50 is 127 µM (active).
For `CCc1cccc(O)c1`, the compound was called inactive.
On to `CC(C)C(=O)c1ccccc1`, for which the compound was called inactive.
For the compound `c1ccc2scnc2c1`, the AC50 was 42.1 µM (active).
In the case of `CC(C)COC(=O)c1ccccc1O`, the compound was called inactive.
Consider `CCCCCC1C(=O)CCC1CC(=O)OC` (stereo not given), for which the compound was called inactive.
`Nc1cc([N+](=O)[O-])ccc1C(=O)O`: the AC50 was 51.8 µM (active).
Take `O=c1cc(-c2ccc(O)cc2)oc2cc(O)cc(O)c12`: the compound was called inactive.
Same read-out and setting: to `C[C@]12CC[C@@H]3c4ccc(O)cc4CC[C@H]3[C@@H]1CC[C@@H]2O` belongs “inactive”; to `CCn1cc(C(=O)O)c(=O)c2ccc(C)nc21`, “inactive”.
For the compound `CC(=O)CCc1ccc(O)cc1`, the compound was classed as inactive.
Same read-out and setting: to `C=C(C)C(N)=O` belongs “inactive”; to `O=C1OCc2ccccc21`, “inactive”.
Take `CN1CCc2cccc3c2[C@H]1Cc1ccc(O)c(O)c1-3`: the AC50 was 5.05 µM (active).
Turning to `CN(C)C(=O)Nc1ccccc1`, the call was inactive.
On to `OCCN1CCOCC1`, for which the compound was classed as inactive.
For the compound `CCNC(=S)NCC`, the compound was called inactive.
With `CCOC(=O)COC(=O)c1ccccc1C(=O)OCC`, the call was inactive.
For `C[N+](C)(C)CCO`, the AC50 was 101 µM (active).
On to `N#CCCNCCC#N`, for which the compound was classed as inactive.
The same measure, in the same setting: to `CC(C)(C)C1CCC(O)CC1` (stereo not given) belongs “inactive”.
On the same count and under the same terms, then `CC(=O)c1ccc(C)cc1`, with “inactive”; and `CC1=CC[C@@H]2C[C@H]1C2(C)C`, with “inactive”.
On the same count and under the same terms, to `CC(C)=CCCC(C)=CC(=O)O` belongs “inactive”.
`CCCCCC(=O)O[C@]1(C(C)=O)CC[C@H]2[C@@H]3CCC4=CC(=O)CC[C@]4(C)[C@H]3CC[C@@]21C`: the concentration at half-maximal activity (AC50) was 12.6 µM (active).
Turning to `COc1ccc2[nH]cc(CCNC(C)=O)c2c1`, the compound was called inactive.
Regarding `CCO[Si](CC)(OCC)OCC`, the AC50 was 19.8 µM (active).
